The source of these data is PubChem BioAssay (NCATS).

The structures appear in SMILES notation. Values joined by “and” are separate entries in the source; they are usually repeats but may differ in a detail not shown here. Equal values may be shown once. Records with an inconclusive call do not appear. Entries that show only a call come without a potency. Active and inactive are the calls of the source. Calls come from the whole dose curve; as a rule, active = well fitted inhibition curve with a large enough effect; inconclusive = small, poorly fitted or top-dose-only effect; inactive = flat fitted curve, though single readings scatter.
Note: nearly all actives have a fitted effect of over 60% in size.

For one experiment, the system named is NIH3T3. Kind of experiment: Cytotoxic Profiling of Annotated Libraries Using Quantitative High-Throughput Screening (AID 1296008). Note: potency is the fitted concentration of half-maximal effect. The note with it: Five cell lines viability, CellTiter-Glo ATP luminescence, 48-72 h; max response: active compounds read low. In short, it runs like this: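 Cells exposed to compounds for 48 or 72 hr at 37 degrees Celsius. Viability read as ATP-coupled luminescence with CellTiter-Glo after 10 min at room temperature.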
(In general: In ATP-based viability assays light output follows the ATP content of the culture.)
In the case of `O=C(O)c1cc(-c2ccccc2)nc2ccccc12`, the max response was 0.25% (inactive) and -0.385% (inactive); the outcome was inactive.
On to `OC[C@@H](O)[C@H](O)[C@H](O)[C@@H](O)CO`, for which the result was inactive.
As to `CCN1CCC[C@H]1CNC(=O)c1cc(S(N)(=O)=O)ccc1OC`, the max response is 0.0033% (inactive) and 0.419% (inactive).
Still for that read-out and setting: the value for `Clc1ccc(Cn2c(CN3CCCC3)nc3ccccc32)cc1` was 3.2% (inactive) and 1.49% (inactive); that for `O=C(O)Cc1cccc2ccccc12` was -0.562% (inactive) and 0.69% (inactive); that for `C[C@@H](O)[C@H]1C(=O)N2C(C(=O)O)=C(S[C@@H]3CN[C@H](C(=O)N(C)C)C3)[C@H](C)[C@H]12` was -2.02% (inactive) and 0.837% (inactive).
The same measure, in the same setting: in the case of `CC(=O)CCCCn1c(=O)c2c(ncn2C)n(C)c1=O` it was 4.69% (inactive) and 0.479% (inactive); in that of `O=C(CCN1CCN(C(=O)OCc2cc(Cl)cc(Cl)c2)CC1)c1ccc2[nH]c(=O)oc2c1`, 1.12% (inactive) and -60.6% (inactive).
As for `COc1ncc(-c2ccc3nccc(-c4ccnnc4)c3c2)cc1NS(=O)(=O)c1ccc(F)cc1F`, the Potency is 3.7 nM (active).
Turning to `CNC(=O)c1ccc2cc(C3(O)CCn4cncc43)ccc2c1` (centres undefined), the max response is 3.68% (inactive) and 1.07% (inactive).
Regarding `COc1ccccc1N1CCN(CCCNc2cc(=O)n(C)c(=O)n2C)CC1`, the compound was classed as inactive.
With `CC(C)C(=O)Oc1ccc(CO)cc1[C@H](CCN(C(C)C)C(C)C)c1ccccc1`, the max response was -3.14% (inactive) and the result was inactive.
Turning to `CC[C@]1(O)C[C@@H]2CN(CCc3c([nH]c4ccccc34)[C@@](C(=O)OC)(c3cc4c(cc3OC)N(C)[C@H]3[C@@](O)(C(=O)OC)[C@H](OC(C)=O)[C@]5(CC)C=CCN6CC[C@]43[C@@H]65)C2)C1`, the Potency is 335 nM (active).
As for `COc1ccc2cc(-c3nc(-c4ccc(S(C)=O)cc4)[nH]c3-c3ccncc3)ccc2c1` (centres undefined), the max response is 3.08% (inactive).
As for `CCN(CC)CCNC(=O)c1ccc(N)cc1`, the call was inactive.
As for `CC(C)(C)c1cc(C(=O)O)c(NC(=O)Nc2ccc3[nH]ncc3c2)s1`, the max response is -6.15% (inactive) and the compound was called inactive.
In the case of `COc1ccc2c(Oc3ccc(NC(=O)c4c(C)n(CC(C)(C)O)n(-c5ccccc5)c4=O)nc3)ccnc2c1`, the Potency is 3660 nM (active).
With `NC(=O)c1ccc2nc(-c3ccc(Oc4ccc(Cl)cc4)cc3)[nH]c2c1`, the max response was -2.72% (inactive) and -4.33% (inactive).
With `CCOc1ccc(Nc2nc(-c3c(C)nc4ccccn34)cs2)cc1`, the Potency was 5.3 nM (active) and 73.1 nM (active).
With `COC(=O)[C@@H]1[C@H]2C[C@H]3c4[nH]c5ccccc5c4CCN3C[C@@H]2CC[C@@H]1O`, the max response was -5.76% (inactive) and the compound was classed as inactive.
Turning to `O=C(Nc1ccccc1-c1cn2c(CN3CCNCC3)csc2n1)c1cnc2ccccc2n1`, the Potency is 29600 nM (active).
In the case of `Cc1ccccc1C(C(=O)NC1CCCCC1)N(C(=O)Cn1ccnc1C)c1cccc(F)c1` (centres undefined), the max response was -2.46% (inactive) and -16.9% (inactive).
`Cc1c(NC(=O)c2ccc(C(C)(C)C)cc2)cccc1-c1cn(C)c(=O)c(Nc2ccc(C(=O)N3CCOCC3)cc2)n1`: the max response is -19.5% (inactive) and -5.9% (inactive).
As to `CCOC(=O)C1=C(N)Oc2ccc(Br)cc2C1C(C#N)C(=O)OCC` (centres undefined), the max response is 0.0498% (inactive) and 4.88% (inactive); the compound was called inactive.
As for `Cc1ccc(Nc2cc(-c3cccc(N4C(=O)c5ccccc5C4=O)c3)ncn2)cc1NS(C)(=O)=O`, the max response is -7.13% (inactive) and the outcome was inactive.
For the compound `CC(C)[C@H](CO)Nc1nc(Nc2ccc(C(=O)O)c(Cl)c2)c2ncn(C(C)C)c2n1`, the max response is -1.87% (inactive) and the compound was called inactive.
In the case of `CCCNC(=O)NS(=O)(=O)c1ccc(Cl)cc1`, the compound was classed as inactive.
Take `COc1cc2ncnc(-n3nc(-c4ccccn4)nc3N)c2cc1OC`: the max response is 0.54% (inactive) and -22.1% (inactive).

The subject of the next experiment is HACAT. As to the kind of experiment: qHTS assay to identify novel small-molecules to repurpose for Merkel cell carcinoma treatment (AID 1296009). The following applies: MCC and control cell lines, CellTiter-Glo viability, 72 h; at 44.8 µM (top of the series) unless noted. In short, it runs like this:
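Cells were incubated with compound for 72 hr at 37 degree celsius before CellTiter-Glo addition. Luminescence was normalized with no-cell wells as full cytotoxicity and DMSO as baseline.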
For orientation: In qHTS, concentration-response curves come from the screen itself.
Take `O=C(O)c1cc(-c2ccccc2)nc2ccccc12`: the result was inactive.
Same read-out and setting: the value for `OC[C@@H](O)[C@H](O)[C@H](O)[C@@H](O)CO` was “inactive”; that for `O=C(NC1CCOCC1)c1ccc(-c2cc(-c3cn[nH]c3-c3ccccn3)ccn2)cc1` was “inactive”.
Take `CCN1CCC[C@H]1CNC(=O)c1cc(S(N)(=O)=O)ccc1OC`: the compound was called inactive.
Still for that read-out and setting: the value for `Clc1ccc(Cn2c(CN3CCCC3)nc3ccccc32)cc1` was “inactive [at 17.4 µM]”.
On to `O=C(O)Cc1cccc2ccccc12`, for which the call was inactive.
On the same count and under the same terms, in the case of `C[C@@H](O)[C@H]1C(=O)N2C(C(=O)O)=C(S[C@@H]3CN[C@H](C(=O)N(C)C)C3)[C@H](C)[C@H]12` it was “inactive”.
Same read-out and setting: in the case of `CC(=O)CCCCn1c(=O)c2c(ncn2C)n(C)c1=O` it was “inactive”; in that of `O=C(O)CCc1nc(-c2ccccc2)c(-c2ccccc2)o1`, “inactive”; in that of `CNC(=O)c1ccc2cc(C3(O)CCn4cncc43)ccc2c1` (centres undefined), “inactive”.
For `COc1ccccc1N1CCN(CCCNc2cc(=O)n(C)c(=O)n2C)CC1`, the compound was called inactive.
The same measure, in the same setting: the value for `CC(C)C(=O)Oc1ccc(CO)cc1[C@H](CCN(C(C)C)C(C)C)c1ccccc1` was “inactive”; that for `Cc1cnc(C(=O)O)c[n+]1[O-]` was “inactive”; that for `CC[C@]1(O)C[C@@H]2CN(CCc3c([nH]c4ccccc34)[C@@](C(=O)OC)(c3cc4c(cc3OC)N(C)[C@H]3[C@@](O)(C(=O)OC)[C@H](OC(C)=O)[C@]5(CC)C=CCN6CC[C@]43[C@@H]65)C2)C1` was “inactive”.
The same measure, in the same setting: in the case of `COc1ccc2cc(-c3nc(-c4ccc(S(C)=O)cc4)[nH]c3-c3ccncc3)ccc2c1` (centres undefined) it was “inactive”; in that of `CCN(CC)CCNC(=O)c1ccc(N)cc1`, “inactive; activator”.
For `CC(C)(C)c1cc(C(=O)O)c(NC(=O)Nc2ccc3[nH]ncc3c2)s1`, the compound was called inactive.
Still for that read-out and setting: the value for `NC(=O)c1ccc2nc(-c3ccc(Oc4ccc(Cl)cc4)cc3)[nH]c2c1` was “inactive”; that for `CCOc1ccc(Nc2nc(-c3c(C)nc4ccccn34)cs2)cc1` was “inactive”; that for `O=C(O)c1ccccc1C(=O)Nc1ccc(-c2ccccc2)cc1` was “inactive”.
For the compound `CN(C)CCC(c1ccccc1)c1ccccn1` (centres undefined), the call was inactive.
On the same count and under the same terms, in the case of `COC(=O)[C@@H]1[C@H]2C[C@H]3c4[nH]c5ccccc5c4CCN3C[C@@H]2CC[C@@H]1O` it was “inactive”.
On the same count and under the same terms, the value for `O=C(Nc1ccccc1-c1cn2c(CN3CCNCC3)csc2n1)c1cnc2ccccc2n1` was “inactive”; that for `Cc1ccccc1C(C(=O)NC1CCCCC1)N(C(=O)Cn1ccnc1C)c1cccc(F)c1` (centres undefined) was “inactive”.
Same read-out and setting: the value for `CCOC(=O)C1=C(N)Oc2ccc(Br)cc2C1C(C#N)C(=O)OCC` (centres undefined) was “inactive”; that for `Cc1ccc(Nc2cc(-c3cccc(N4C(=O)c5ccccc5C4=O)c3)ncn2)cc1NS(C)(=O)=O` was “inactive”; that for `CC(C)[C@H](CO)Nc1nc(Nc2ccc(C(=O)O)c(Cl)c2)c2ncn(C(C)C)c2n1` was “inactive”.
In the case of `CCCNC(=O)NS(=O)(=O)c1ccc(Cl)cc1`, the outcome was inactive.
Take `COc1cc2ncnc(-n3nc(-c4ccccn4)nc3N)c2cc1OC`: the outcome was inactive.
